# Reference: article PMC7862700, “An all-to-all approach to the identification of sequence-specific readers for epigenetic DNA modifications on cytosine”
# Key:
# Assay in all cases: DAPPL (digital affinity profiling via proximity ligation, sequencing); 10 mM Tris-HCl pH 7.5, 50 mM NaCl, 1 mM DTT, 4% glycerol, room temperature, 30 min; GST-TFs on glutathione beads, 16-mer random dsDNA library, 0.1% formaldehyde crosslink after washing; high values mean tight binding
# Conditions in all cases: protein: recombinant; tags: N-terminal GST; dsDNA, one strand shown
# FLI1 = biological target: T1, FLI1 (Homo sapiens, UniProt Q01543 1-452)
# T1 sequence: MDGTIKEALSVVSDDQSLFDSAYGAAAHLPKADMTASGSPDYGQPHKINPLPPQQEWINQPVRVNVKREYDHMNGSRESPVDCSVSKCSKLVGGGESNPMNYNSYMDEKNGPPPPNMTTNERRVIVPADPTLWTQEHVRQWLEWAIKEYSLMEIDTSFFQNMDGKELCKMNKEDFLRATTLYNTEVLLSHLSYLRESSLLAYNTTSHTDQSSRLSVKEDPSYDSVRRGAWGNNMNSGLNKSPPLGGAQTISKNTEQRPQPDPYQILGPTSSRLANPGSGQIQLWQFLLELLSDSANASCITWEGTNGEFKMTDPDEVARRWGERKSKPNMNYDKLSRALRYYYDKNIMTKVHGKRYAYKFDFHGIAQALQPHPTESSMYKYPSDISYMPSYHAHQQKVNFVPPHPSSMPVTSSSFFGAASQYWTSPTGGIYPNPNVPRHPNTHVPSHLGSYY
# In short: (§1)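 Binding signal is each hexamer's read frequency for a factor divided by its frequency in the tag-only sample. The factors were GST-fused human transcription factors from yeast, captured on glutathione beads, DNA-barcoded and pooled with that sample. Pools were incubated with 200 nmole of a random double-stranded 16-mer DNA library in Tris/NaCl/DTT/glycerol buffer at room temperature for 30 min, then washed, crosslinked with 0.1% formaldehyde, proximity-ligated with BsaI/T4 ligase (1 h, 37 °C), PCR-amplified and sequenced on an Illumina NextSeq500.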
# ELK1 = biological target: T2, ELK1 (Homo sapiens, UniProt P19419 1-428)
# T2 sequence: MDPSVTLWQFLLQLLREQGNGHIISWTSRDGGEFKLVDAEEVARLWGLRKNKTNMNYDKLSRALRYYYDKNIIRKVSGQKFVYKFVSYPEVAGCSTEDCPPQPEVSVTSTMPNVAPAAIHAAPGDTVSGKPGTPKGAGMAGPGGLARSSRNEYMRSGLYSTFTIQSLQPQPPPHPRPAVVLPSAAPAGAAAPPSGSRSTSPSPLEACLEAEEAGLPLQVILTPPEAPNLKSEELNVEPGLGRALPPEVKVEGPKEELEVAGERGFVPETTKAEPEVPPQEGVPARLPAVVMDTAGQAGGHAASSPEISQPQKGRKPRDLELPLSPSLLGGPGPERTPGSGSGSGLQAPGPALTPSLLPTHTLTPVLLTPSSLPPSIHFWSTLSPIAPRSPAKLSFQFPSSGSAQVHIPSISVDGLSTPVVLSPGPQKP
# In short: as §1
# GABPA = biological target: T3, GABPA (Homo sapiens, UniProt Q06546 1-454)
# T3 sequence: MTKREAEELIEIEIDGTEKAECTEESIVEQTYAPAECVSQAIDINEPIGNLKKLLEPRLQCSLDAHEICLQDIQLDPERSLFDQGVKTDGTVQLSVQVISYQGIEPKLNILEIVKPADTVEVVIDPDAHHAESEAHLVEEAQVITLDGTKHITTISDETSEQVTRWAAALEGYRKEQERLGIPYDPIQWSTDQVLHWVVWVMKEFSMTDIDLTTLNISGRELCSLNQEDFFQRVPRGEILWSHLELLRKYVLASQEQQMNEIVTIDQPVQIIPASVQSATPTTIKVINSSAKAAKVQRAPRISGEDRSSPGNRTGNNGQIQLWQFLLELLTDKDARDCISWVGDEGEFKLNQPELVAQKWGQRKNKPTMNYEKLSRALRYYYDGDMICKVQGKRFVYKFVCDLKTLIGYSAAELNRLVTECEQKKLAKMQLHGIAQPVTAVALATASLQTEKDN
# In short: as §1
# ERG = biological target: T4, ERG (Homo sapiens, UniProt P11308 1-479)
# T4 sequence: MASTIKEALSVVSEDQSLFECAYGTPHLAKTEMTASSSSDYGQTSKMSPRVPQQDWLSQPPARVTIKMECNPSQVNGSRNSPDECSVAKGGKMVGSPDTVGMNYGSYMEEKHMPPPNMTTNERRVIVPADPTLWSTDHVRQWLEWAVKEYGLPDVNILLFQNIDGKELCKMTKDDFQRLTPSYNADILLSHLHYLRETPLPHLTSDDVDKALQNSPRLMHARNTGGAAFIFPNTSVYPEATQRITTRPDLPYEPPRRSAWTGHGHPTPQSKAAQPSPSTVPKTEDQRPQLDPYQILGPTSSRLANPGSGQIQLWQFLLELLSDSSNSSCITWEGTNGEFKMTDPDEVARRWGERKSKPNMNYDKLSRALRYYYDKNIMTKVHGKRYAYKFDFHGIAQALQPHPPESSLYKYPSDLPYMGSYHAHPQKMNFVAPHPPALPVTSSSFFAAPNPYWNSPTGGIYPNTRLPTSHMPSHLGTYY
# In short: as §1
# ELF1 = ELF1 (Homo sapiens, UniProt P32519 1-619)
# Sequence of ELF1 (P32519 whole entry): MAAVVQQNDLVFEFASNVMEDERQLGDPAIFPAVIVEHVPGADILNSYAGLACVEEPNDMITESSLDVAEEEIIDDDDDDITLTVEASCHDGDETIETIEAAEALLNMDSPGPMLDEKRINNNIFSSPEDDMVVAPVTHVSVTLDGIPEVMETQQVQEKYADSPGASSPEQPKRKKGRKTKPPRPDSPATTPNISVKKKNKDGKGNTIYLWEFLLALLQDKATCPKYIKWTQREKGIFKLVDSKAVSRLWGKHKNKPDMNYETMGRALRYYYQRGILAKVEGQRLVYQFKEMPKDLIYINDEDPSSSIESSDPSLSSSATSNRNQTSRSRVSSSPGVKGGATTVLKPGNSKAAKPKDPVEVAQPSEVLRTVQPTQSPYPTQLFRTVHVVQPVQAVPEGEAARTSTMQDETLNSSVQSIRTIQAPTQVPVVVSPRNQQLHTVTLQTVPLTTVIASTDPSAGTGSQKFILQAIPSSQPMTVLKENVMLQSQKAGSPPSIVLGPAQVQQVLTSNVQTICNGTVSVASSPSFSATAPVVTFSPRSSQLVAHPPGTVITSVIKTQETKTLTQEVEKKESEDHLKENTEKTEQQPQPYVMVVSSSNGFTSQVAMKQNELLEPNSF
# In short: as §1
# EHF = biological target: T5, EHF (Homo sapiens, UniProt Q9NZC4 1-300)
# T5 sequence: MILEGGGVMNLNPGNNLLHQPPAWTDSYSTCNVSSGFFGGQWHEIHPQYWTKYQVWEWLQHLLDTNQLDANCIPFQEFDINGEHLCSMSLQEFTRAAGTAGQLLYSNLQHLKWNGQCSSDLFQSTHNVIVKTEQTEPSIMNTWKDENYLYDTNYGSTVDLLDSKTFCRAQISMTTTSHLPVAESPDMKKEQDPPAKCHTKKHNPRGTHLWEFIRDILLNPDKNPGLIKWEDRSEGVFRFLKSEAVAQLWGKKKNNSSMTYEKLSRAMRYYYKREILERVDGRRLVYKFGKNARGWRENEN
# In short: as §1
# SPI1 = SPI1 (Homo sapiens, UniProt P17947 1-270)
# In short: as §1
# SPIB = SPIB (Homo sapiens, UniProt Q01892 1-262)
# Sequence of SPIB (Q01892 whole entry): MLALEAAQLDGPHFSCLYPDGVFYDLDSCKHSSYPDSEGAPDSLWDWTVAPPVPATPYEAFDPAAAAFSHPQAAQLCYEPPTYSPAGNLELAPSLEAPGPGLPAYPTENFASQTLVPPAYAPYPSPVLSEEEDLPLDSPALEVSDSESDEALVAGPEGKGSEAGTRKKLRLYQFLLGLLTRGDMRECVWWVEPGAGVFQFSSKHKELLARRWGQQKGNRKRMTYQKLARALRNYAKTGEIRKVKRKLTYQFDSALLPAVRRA
# In short: as §1
# ELK3 = biological target: T6, ELK3 (Homo sapiens, UniProt P41970 1-407)
# T6 sequence: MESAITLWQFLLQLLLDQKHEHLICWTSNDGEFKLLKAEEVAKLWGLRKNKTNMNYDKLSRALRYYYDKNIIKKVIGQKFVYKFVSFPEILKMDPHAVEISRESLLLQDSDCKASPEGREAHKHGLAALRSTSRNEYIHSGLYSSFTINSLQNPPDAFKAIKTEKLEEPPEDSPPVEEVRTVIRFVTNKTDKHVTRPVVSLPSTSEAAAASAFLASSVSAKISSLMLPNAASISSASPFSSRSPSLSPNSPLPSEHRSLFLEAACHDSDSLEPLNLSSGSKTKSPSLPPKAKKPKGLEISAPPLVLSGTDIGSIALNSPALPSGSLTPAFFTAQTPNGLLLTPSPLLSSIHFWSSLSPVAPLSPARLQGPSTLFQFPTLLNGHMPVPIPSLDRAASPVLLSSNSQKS
# In short: as §1
Sequence,binding signal (FLI1),binding signal (ELK1),binding signal (GABPA),binding signal (ERG),binding signal (ELF1),binding signal (EHF),binding signal (SPI1),binding signal (SPIB),binding signal (ELK3)
ACTTAT,"1.4 fold enrichment (6-mer frequency, TF over GST control)","1.4 fold enrichment (6-mer frequency, TF over GST control)","1.47 fold enrichment (6-mer frequency, TF over GST control)","1.37 fold enrichment (6-mer frequency, TF over GST control)","1.46 fold enrichment (6-mer frequency, TF over GST control)","1.41 fold enrichment (6-mer frequency, TF over GST control)","1.39 fold enrichment (6-mer frequency, TF over GST control)","1.38 fold enrichment (6-mer frequency, TF over GST control)","1.5 fold enrichment (6-mer frequency, TF over GST control)"
TTACTC,"1.31 fold enrichment (6-mer frequency, TF over GST control)","1.24 fold enrichment (6-mer frequency, TF over GST control)","1.26 fold enrichment (6-mer frequency, TF over GST control)","1.19 fold enrichment (6-mer frequency, TF over GST control)","1.24 fold enrichment (6-mer frequency, TF over GST control)","1.34 fold enrichment (6-mer frequency, TF over GST control)","1.32 fold enrichment (6-mer frequency, TF over GST control)","1.24 fold enrichment (6-mer frequency, TF over GST control)","1.26 fold enrichment (6-mer frequency, TF over GST control)"
ACATTA,"1.17 fold enrichment (6-mer frequency, TF over GST control)","1.16 fold enrichment (6-mer frequency, TF over GST control)","1.17 fold enrichment (6-mer frequency, TF over GST control)","1.08 fold enrichment (6-mer frequency, TF over GST control)","1.19 fold enrichment (6-mer frequency, TF over GST control)","1.17 fold enrichment (6-mer frequency, TF over GST control)","1.06 fold enrichment (6-mer frequency, TF over GST control)","1.2 fold enrichment (6-mer frequency, TF over GST control)","1.08 fold enrichment (6-mer frequency, TF over GST control)"
TAGTTA,"1.19 fold enrichment (6-mer frequency, TF over GST control)","1.2 fold enrichment (6-mer frequency, TF over GST control)","1.2 fold enrichment (6-mer frequency, TF over GST control)","1.12 fold enrichment (6-mer frequency, TF over GST control)","1.11 fold enrichment (6-mer frequency, TF over GST control)","1.12 fold enrichment (6-mer frequency, TF over GST control)","1.09 fold enrichment (6-mer frequency, TF over GST control)","1.19 fold enrichment (6-mer frequency, TF over GST control)","1.12 fold enrichment (6-mer frequency, TF over GST control)"
AACGCT,"1.16 fold enrichment (6-mer frequency, TF over GST control)","1.22 fold enrichment (6-mer frequency, TF over GST control)","1.22 fold enrichment (6-mer frequency, TF over GST control)","1.19 fold enrichment (6-mer frequency, TF over GST control)","1.27 fold enrichment (6-mer frequency, TF over GST control)","1.23 fold enrichment (6-mer frequency, TF over GST control)","1.17 fold enrichment (6-mer frequency, TF over GST control)","1.21 fold enrichment (6-mer frequency, TF over GST control)","1.2 fold enrichment (6-mer frequency, TF over GST control)"
ACTCTC,"1.5 fold enrichment (6-mer frequency, TF over GST control)","1.59 fold enrichment (6-mer frequency, TF over GST control)","1.41 fold enrichment (6-mer frequency, TF over GST control)","1.47 fold enrichment (6-mer frequency, TF over GST control)","1.55 fold enrichment (6-mer frequency, TF over GST control)","1.47 fold enrichment (6-mer frequency, TF over GST control)","1.49 fold enrichment (6-mer frequency, TF over GST control)","1.47 fold enrichment (6-mer frequency, TF over GST control)","1.44 fold enrichment (6-mer frequency, TF over GST control)"
ATGAGC,"1.11 fold enrichment (6-mer frequency, TF over GST control)","1.27 fold enrichment (6-mer frequency, TF over GST control)","1.33 fold enrichment (6-mer frequency, TF over GST control)","1.2 fold enrichment (6-mer frequency, TF over GST control)","1.24 fold enrichment (6-mer frequency, TF over GST control)","1.18 fold enrichment (6-mer frequency, TF over GST control)","1.13 fold enrichment (6-mer frequency, TF over GST control)","1.24 fold enrichment (6-mer frequency, TF over GST control)","1.19 fold enrichment (6-mer frequency, TF over GST control)"
CAATTA,"1.05 fold enrichment (6-mer frequency, TF over GST control)","1.11 fold enrichment (6-mer frequency, TF over GST control)","1.1 fold enrichment (6-mer frequency, TF over GST control)","1.05 fold enrichment (6-mer frequency, TF over GST control)","1.1 fold enrichment (6-mer frequency, TF over GST control)","1.07 fold enrichment (6-mer frequency, TF over GST control)","1.15 fold enrichment (6-mer frequency, TF over GST control)","1.16 fold enrichment (6-mer frequency, TF over GST control)","1.05 fold enrichment (6-mer frequency, TF over GST control)"
